Results filed as inconclusive are left out. Active and inactive are the calls of the source. Unless noted, calls follow the shape of the dose curve; as a rule, active = well fitted curve in the direction sought with a large enough effect; inconclusive = small, poorly fitted or top-dose-only effect, or another doubt; inactive = no such curve, though single readings can be large; an effect the other way counts as inactive or inconclusive.
What was measured:
[1] = target: T1, Hexokinase-4 (Homo sapiens) + Glucokinase regulatory protein (Homo sapiens) (UniProt P35557+Q14397); test: qHTS assay for inhibitors of recombinant human GCK-GKRP interaction: Diaphorase-coupled assay (AID 743205)
T1 sequence (P35557 whole entry, looked up): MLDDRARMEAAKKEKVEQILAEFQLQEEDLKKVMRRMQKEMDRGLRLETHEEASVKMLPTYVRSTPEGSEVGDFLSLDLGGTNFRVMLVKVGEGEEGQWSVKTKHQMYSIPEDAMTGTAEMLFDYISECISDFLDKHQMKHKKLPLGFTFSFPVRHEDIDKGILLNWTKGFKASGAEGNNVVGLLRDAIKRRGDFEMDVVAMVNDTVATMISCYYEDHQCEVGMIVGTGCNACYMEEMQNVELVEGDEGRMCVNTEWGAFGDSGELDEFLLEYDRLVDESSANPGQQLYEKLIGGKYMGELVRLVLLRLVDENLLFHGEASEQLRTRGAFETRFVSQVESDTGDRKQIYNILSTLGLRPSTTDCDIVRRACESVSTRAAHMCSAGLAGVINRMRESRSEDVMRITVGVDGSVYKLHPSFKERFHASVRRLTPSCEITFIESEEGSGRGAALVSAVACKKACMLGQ
T1 sequence (Q14397 whole entry, looked up): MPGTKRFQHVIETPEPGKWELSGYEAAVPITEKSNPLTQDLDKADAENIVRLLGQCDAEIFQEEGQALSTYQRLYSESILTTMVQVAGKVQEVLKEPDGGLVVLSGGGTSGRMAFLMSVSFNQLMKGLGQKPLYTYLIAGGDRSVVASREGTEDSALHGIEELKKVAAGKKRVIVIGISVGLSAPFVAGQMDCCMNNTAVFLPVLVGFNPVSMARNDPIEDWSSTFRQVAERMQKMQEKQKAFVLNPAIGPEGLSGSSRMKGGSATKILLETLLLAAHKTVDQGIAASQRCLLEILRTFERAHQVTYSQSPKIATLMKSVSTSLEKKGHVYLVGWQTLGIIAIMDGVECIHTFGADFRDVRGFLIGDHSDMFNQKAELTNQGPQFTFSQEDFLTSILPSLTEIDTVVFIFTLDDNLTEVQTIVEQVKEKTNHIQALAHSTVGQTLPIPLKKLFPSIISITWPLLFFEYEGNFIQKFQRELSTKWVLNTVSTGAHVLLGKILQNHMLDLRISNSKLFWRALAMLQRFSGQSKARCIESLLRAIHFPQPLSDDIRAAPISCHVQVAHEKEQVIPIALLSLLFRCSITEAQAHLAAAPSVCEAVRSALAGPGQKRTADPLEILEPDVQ
Outline: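 Inhibitors of the GCK–GKRP complex relieve GKRP suppression of GCK, detected through a G6PDH–diaphorase cascade reducing resazurin. Human GST-GCK and FLAG-GKRP are used at 10 nM with 5 mM glucose and 0.4 mM ATP.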

[2] = target: T1, Hexokinase-4 (Homo sapiens) + Glucokinase regulatory protein (Homo sapiens); test: qHTS assay for inhibitors of recombinant human GCK-GKRP interaction: ADP-Glo assay (AID 743206);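 also: plate controls were DMSO plus enzyme for no effect and no enzyme for full effect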
Outline: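 GST-GCK and FLAG-GKRP (15 nM each in the dispensed mix, with 2 uM S6P) react with 0.4 mM ATP and 5 mM glucose (final) in Hepes pH 7.6 for 60 min at room temperature. ADP is measured by ADP-Glo luminescence.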

[3] = target: T1, Hexokinase-4 (Homo sapiens) + Glucokinase regulatory protein (Homo sapiens); test: qHTS assay for inhibitors of recombinant human GCK-GKRP interaction: HTRF assay (AID 743207);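 also: 0% = DMSO with GCK present and -100% = DMSO wells lacking GCK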
Outline: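 Steps: dispense GCK–GKRP complex (5 nM each, GST- and FLAG-tagged) with 2 uM S6P; pin in compounds; add XL665/Eu-cryptate-labelled antibodies; incubate 60 min at room temperature; read time-resolved FRET at 665 and 615 nm.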

[4] = qHTS Assay for Identifying Gametocytocidal Compounds (AID 743244);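 also: % is scaled to controls: 0 for no effect and ±100 for the full control effect; actives lower the fluorescent signal which means gametocytes are killed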; details: P. falciparum 3D7 stage III-V gametocytes, alamarBlue, 72 h; max response: active compounds read low
Outline: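 Stage III–V gametocytes of P. falciparum 3D7 were seeded at 20,000 cells/well onto pre-dispensed compounds. After 72 h, 37 °C, 5% CO2, alamarBlue was added for another 24 h.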

[5] = qHTS assay for measurement of the activity of small molecule inhibitors on Zika virus induced Caspase-3 activity in human iPSC derived neural progenitor cells (hNPCs) (AID 1224857); also: % of control where 0% means no effect; nearly all actives have a fitted effect of over 65% in size
Outline: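 Values are percent inhibition of virus-induced caspase-3/7 signal, scaled between uninfected cells and ZIKV-infected cells. Infection used 2 FFU/cell for 6 h after 1 h compound exposure.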

[6] = qHTS assay for measurement of the activity of small molecule inhibitors on Zika virus induced Caspase-3 activity in human astrocytoma cells (AID 1224859);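 also: plate controls were ZIKV-infected untreated cells for no effect and uninfected cells for full effect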
Outline: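 Compound added 1 h pre-infection; ZIKV 2 FFU/cell on SNB-19 cells, 6 h, 37 C/5% CO2. Caspase-Glo 3/7 luminescence; values as % inhibition of ZIKV-induced caspase activity.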

[7] = target: Atrial natriuretic peptide receptor 1 (Homo sapiens) (UniProt P16066); test: Natriuretic polypeptide receptor (hNpr1) antagonism - Pilot screen (AID 1347049; calls by dose curve;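 also: agonist-evoked cGMP luminescence read 20 min after hNppA addition; series mostly up to about 58 µM; % is scaled to controls: 0 for no effect and ±100 for the full control effect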)
Sequence of Atrial natriuretic peptide receptor 1 (Homo sapiens) (P16066 whole entry, looked up): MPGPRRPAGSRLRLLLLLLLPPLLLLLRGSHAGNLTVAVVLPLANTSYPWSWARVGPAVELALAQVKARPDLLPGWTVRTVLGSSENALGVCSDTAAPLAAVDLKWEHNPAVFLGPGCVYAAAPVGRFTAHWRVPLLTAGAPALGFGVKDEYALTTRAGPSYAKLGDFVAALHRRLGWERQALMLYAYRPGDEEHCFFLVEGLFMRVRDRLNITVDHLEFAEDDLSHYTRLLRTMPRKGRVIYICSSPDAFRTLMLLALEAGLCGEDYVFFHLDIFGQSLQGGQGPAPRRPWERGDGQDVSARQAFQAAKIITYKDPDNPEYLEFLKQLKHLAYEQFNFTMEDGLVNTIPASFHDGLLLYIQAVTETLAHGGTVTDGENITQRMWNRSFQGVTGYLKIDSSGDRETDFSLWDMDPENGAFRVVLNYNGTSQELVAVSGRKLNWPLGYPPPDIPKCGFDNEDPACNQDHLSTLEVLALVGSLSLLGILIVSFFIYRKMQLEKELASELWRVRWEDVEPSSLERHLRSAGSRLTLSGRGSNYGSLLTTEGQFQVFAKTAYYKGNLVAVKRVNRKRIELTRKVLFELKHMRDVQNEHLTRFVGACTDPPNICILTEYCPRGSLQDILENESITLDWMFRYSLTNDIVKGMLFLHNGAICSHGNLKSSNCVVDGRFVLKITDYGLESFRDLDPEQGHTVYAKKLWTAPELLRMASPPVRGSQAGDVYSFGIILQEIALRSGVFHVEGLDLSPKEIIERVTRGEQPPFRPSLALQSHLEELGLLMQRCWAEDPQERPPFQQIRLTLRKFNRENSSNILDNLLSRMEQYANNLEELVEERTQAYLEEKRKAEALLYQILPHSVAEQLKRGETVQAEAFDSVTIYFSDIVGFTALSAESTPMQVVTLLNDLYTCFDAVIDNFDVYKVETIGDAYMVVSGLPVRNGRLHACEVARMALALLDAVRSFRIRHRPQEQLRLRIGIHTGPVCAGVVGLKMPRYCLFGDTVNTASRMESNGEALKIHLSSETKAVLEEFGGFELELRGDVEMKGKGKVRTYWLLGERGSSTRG
Outline: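 HEK293 cells expressing hNpr1 and GloSensor cGMP luciferase, 1500/well, loaded with 2% GloSensor reagent 2 h, compound 30 min at room temperature; luminescence read before and 20 min after 0.1 nM hNppA stimulation.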

[8] = target: Atrial natriuretic peptide receptor 2 (Homo sapiens) (UniProt P20594); test: Natriuretic polypeptide receptor (hNpr2) antagonism - Pilot subtype selectivity assay (AID 1347050; calls by dose curve; also: % is scaled to controls: 0 for no effect and ±100 for the full control effect)
Sequence of Atrial natriuretic peptide receptor 2 (Homo sapiens) (P20594 whole entry, looked up): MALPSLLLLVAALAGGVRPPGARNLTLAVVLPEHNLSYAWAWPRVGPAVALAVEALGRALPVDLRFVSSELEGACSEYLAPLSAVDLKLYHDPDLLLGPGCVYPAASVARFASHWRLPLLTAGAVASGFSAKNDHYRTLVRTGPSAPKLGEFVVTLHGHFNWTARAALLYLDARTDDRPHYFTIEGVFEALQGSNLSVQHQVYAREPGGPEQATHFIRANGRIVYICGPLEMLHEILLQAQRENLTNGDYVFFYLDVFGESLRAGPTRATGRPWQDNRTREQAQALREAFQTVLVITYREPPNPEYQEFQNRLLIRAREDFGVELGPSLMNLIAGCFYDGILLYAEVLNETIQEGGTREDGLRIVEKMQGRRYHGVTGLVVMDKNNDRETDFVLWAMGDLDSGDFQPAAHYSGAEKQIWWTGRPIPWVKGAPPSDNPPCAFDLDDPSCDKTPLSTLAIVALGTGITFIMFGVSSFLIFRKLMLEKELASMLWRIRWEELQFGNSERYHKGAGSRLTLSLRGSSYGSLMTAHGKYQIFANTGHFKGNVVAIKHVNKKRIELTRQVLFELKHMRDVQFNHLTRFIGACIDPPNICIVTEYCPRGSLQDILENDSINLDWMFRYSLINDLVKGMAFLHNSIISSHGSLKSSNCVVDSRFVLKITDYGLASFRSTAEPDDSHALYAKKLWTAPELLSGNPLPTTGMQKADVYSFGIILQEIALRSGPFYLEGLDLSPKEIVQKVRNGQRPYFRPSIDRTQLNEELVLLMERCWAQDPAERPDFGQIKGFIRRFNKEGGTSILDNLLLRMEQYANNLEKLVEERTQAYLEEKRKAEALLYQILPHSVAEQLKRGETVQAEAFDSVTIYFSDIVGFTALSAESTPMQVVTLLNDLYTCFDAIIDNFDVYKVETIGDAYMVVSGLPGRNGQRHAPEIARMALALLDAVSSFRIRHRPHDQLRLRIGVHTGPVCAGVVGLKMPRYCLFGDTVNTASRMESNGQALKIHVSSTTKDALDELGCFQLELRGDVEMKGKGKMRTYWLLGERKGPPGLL
Outline: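 HEK293 cells expressing hNpr2 and a GloSensor cGMP luciferase sensor, 1500/well, preloaded 2 h with 2% GloSensor reagent, compound 30 min, then 1 nM hNppC for 20 min. Antagonism from luminescence after versus baseline pre-read; LOPAC in 1:5 titrations.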

CCN(CC)CCOC(=O)c1cc(Cl)c(N)cc1OC
inactive: Potency [1] | Potency [2] | Potency [3] | max response [4] 40.4% | Potency [5] | Potency [6] | Potency [7] | Potency [8]

CC(N)(Cc1ccc(O)cc1)C(=O)O (centres undefined)
inactive: Potency [1] | Potency [2] | Potency [3] | max response [4] -28.2% | Potency [5] | Potency [6] | Potency [7] | Potency [8]

CCC1(O)CC2CN(CCc3c([nH]c4ccccc34)[C@@](C(=O)OC)(c3cc4c(cc3OC)N(C)C3[C@]45CCN4CC=C[C@@](CC)([C@@H](OC(C)=O)[C@]3(O)C(=O)OC)[C@H]45)C2)C1 (some centres undefined)
inactive: Potency [1] | Potency [2] | Potency [3] | Potency [5] | Potency [6] | Potency [7] | Potency [8]

Nc1ccc(N2C(=O)c3ccccc3C2=O)c(Cl)c1
inactive: Potency [1] | Potency [2] | Potency [3] | max response [4] 6.35% | Potency [5] | Potency [6] | Potency [7] | Potency [8]

CC(/C=C/c1cccc(Oc2ccc(F)cc2)c1)N(O)C(N)=O (centres undefined)
inactive: Potency [1] | Potency [2] | Potency [3] | max response [4] 13.8% | Potency [5] | Potency [6] | Potency [7] | Potency [8]

Cc1cc(Cn2cnc3c2C[C@@H](C(=O)O)N(C(=O)C(c2ccccc2)c2ccccc2)C3)ccc1N
inactive: Potency [1] | Potency [2] | Potency [3] | Potency [5] | Potency [6] | Potency [7] | Potency [8]

C=CCNc1ncnc2ccc(Br)cc12
inactive: Potency [1] | Potency [2] | Potency [3] | max response [4] 27.4% | Potency [5] | Potency [6] | Potency [7]

NC(N)=NC(N)=Nc1ccccc1
inactive: Potency [2] | Potency [3] | max response [4] 28.5% | Potency [5] | Potency [6] | Potency [7] | Potency [8]

O=C(OCCN1CCOCC1)C1(c2ccccc2)CCCCC1
inactive: Potency [1] | Potency [2] | Potency [3] | Potency [5] | Potency [6] | Potency [7] | Potency [8]

Cc1ccccc1/C=C/C1=NCCN1
inactive: Potency [1] | Potency [2] | Potency [3] | Potency [5] | Potency [6] | Potency [7] | Potency [8]

CCCCS(=N)(=O)CC[C@H](N)C(=O)O (some centres undefined)
inactive: Potency [1] | Potency [2] | Potency [3] | Potency [5] | Potency [6] | Potency [7] | Potency [8]

COc1ccc(-c2cc3ncc(C)n3c(Nc3ncccc3C(N)=O)n2)cc1OC
inactive: Potency [1] | Potency [2] | Potency [3] | max response [4] 12.4% | Potency [5] | Potency [6] | Potency [7]

CN(C)C(=O)/N=N/C(=O)N(C)C
inactive: Potency [1] | Potency [2] | Potency [3] | max response [4] -1.96% | Potency [5] | Potency [6] | Potency [7] | Potency [8]

CC1CCN=C(N)S1 (centres undefined)
inactive: Potency [1] | Potency [2] | Potency [3] | max response [4] -7.18% | Potency [5] | Potency [6] | Potency [8]

CCCCCC[C@@H]([C@@H](C)O)n1cnc2c(N)ncnc21
inactive: Potency [1] | Potency [2] | Potency [3] | max response [4] 12% | Potency [5] | Potency [6] | Potency [7] | Potency [8]

C=CCN1CCc2c(cc(O)c(O)c2Cl)C(c2ccccc2)C1 (centres undefined)
inactive: Potency [1] | Potency [2] | Potency [3] | Potency [5] | Potency [6] | Potency [7] | Potency [8]

C[C@]12C=CC(=O)C=C1CC[C@@H]1C2=CC[C@]2(C)[C@@H](C(=O)CN3CCN(c4cc(N5CCCC5)nc(N5CCCC5)n4)CC3)CC[C@@H]12
inactive: Potency [2] | Potency [3] | Potency [5] | Potency [6] | Potency [7] | Potency [8]

C[N+](C)(C)CC=O
inactive: Potency [1] | Potency [2] | Potency [3] | max response [4] 21.1% | Potency [5] | Potency [6] | Potency [7] | Potency [8]

CCCC[C@@]1(C2CCCC2)Cc2cc(OCC(=O)O)c(Cl)c(Cl)c2C1=O
inactive: Potency [1] | Potency [2] | Potency [3] | max response [4] 8.17% | Potency [5] | Potency [6] | Potency [7]

c1ccc(C(NCCNC(c2ccccc2)c2ccccc2)c2ccccc2)cc1
inactive: Potency [1] | Potency [2] | Potency [3] | Potency [5] | Potency [6]

O=C(O)c1cc(=O)cc(C(=O)O)[nH]1
inactive: Potency [1] | Potency [2] | Potency [3] | Potency [5] | Potency [6] | Potency [7] | Potency [8]

CCCCCCCCCC[Si](C)(C)CCC(=O)NC(Cc1ccc(C)cc1)c1ccccc1 (centres undefined)
inactive: Potency [1] | Potency [2] | Potency [3] | max response [4] 13.6% | Potency [5] | Potency [6] | Potency [7] | Potency [8]

NC(N)=N[C@@H](CCC(=O)O)C(=O)O
inactive: Potency [1] | Potency [2] | Potency [3] | max response [4] -1.42% | Potency [5] | Potency [6] | Potency [7] | Potency [8]

CC1C(=O)N(C)C(=O)c2nc[nH]c21 (centres undefined)
inactive: Potency [1] | Potency [2] | Potency [3] | max response [4] 38.8% | Potency [5] | Potency [6] | Potency [7] | Potency [8]

CCCn1c(=O)c2[nH]c(C3CCCC3)nc2n(CCC)c1=O
inactive: Potency [1] | Potency [2] | Potency [3] | max response [4] 13.8% | Potency [5] | Potency [6] | Potency [7]

C#CCn1c(=O)c2c(ncn2C)n(C)c1=O
inactive: Potency [1] | Potency [2] | Potency [3] | max response [4] 7.96% | Potency [5] | Potency [6] | Potency [7] | Potency [8]

N=C(N)SCCN
inactive: Potency [2] | Potency [3] | Potency [5] | Potency [6] | Potency [7] | Potency [8]

O=C(O)C1=CCNCC1
inactive: Potency [1] | Potency [2] | max response [4] 2.03% | Potency [5] | Potency [6] | Potency [8]

Cc1cc2c(cc1Cl)N(C(=O)Nc1ccnc3ccccc13)CC2
inactive: Potency [1] | Potency [2] | Potency [3] | Potency [5] | Potency [6] | Potency [7]

CCCn1c(=O)c2[nH]c(-c3ccc(S(=O)(=O)O)cc3)nc2n(CCC)c1=O
inactive: Potency [1] | Potency [2] | Potency [3] | max response [4] 27.3% | Potency [5] | Potency [6] | Potency [7] | Potency [8]

c1ccc(CN2CCC3(CCCc4ccccc43)CC2)cc1
inactive: Potency [1] | Potency [2] | Potency [3] | Potency [5] | Potency [6] | Potency [7] | Potency [8]

Oc1ccc(Cn2cc[nH]c2=S)cc1
inactive: Potency [1] | Potency [2] | Potency [3] | max response [4] 24% | Potency [5] | Potency [6] | Potency [7] | Potency [8]

Cn1cc(C(F)(F)F)nc1-c1ccc(OCC(O)CNCCOc2ccc(O)c(C(N)=O)c2)cc1 (centres undefined)
inactive: Potency [1] | Potency [2] | Potency [3] | max response [4] 26.1% | Potency [5] | Potency [6] | Potency [7] | Potency [8]
